Data from PubChem BioAssay AID953 (National Center for Advancing Translational Sciences (NCATS), 2007).
Some of the results follow. Records with an inconclusive call do not appear. Calls of active or inactive are those of the source. The call rests on the fitted dose curve; in most records, active means well fitted curve in the direction sought with a large enough effect; inconclusive means small, poorly fitted or top-dose-only effect, or effect the other way, or another doubt; inactive means no such curve, though single readings can be large or run the other way.

Assay: Confirmation Concentration-Response Assay for Agonists of the Thyroid Stimulating Hormone Receptor: Activators of Intracellular cAMP Concentrations in Parental HEK 293
Conditions: parental HEK293 CNG biosensor, cAMP membrane potential fluorescence; series mostly up to 32.9 µM
Text: NIH Chemical Genomics Center [NCGC] NIH Molecular Libraries Screening Centers Network [MLSCN] MLSCN Grant: 1 X01 MH080680-01 PI Name: Dr. Marvin Gershengorn NCGC Assay Overview: This cell based assay utilized a cyclic nucleotide gated ion channel (CNG) as a biosensor for cAMP induction. HEK 293 cells stably expressing the modified CNG were purchased from BD biosciences (http://www.atto.com/products/actone/features_benefits.shtml) . Stimulation of cAMP production causes the CNG to open and subsequent membrane depolarization to occur. A fluorescent membrane potential dye (BD biosciences) was utilized to detect cAMP stimulation in cells. The cells were maintained in DMEM medium (Invitrogen) containing 10 % FBS (Hyclone), 100 units/ml Penicillin, 100 ug/ml Streptomycin (Invitrogen), and 250 ug/ml Geneticin (Invitrogen) and 1 ug/ml Puromycin (Invitrogen) at 37C in 5% CO2. This assay was used as a counterscreen to "Confirmation Concentration-Response Assay for Agonists of the Thyroid Stimulating Hormone Receptor", to control for compounds signaling through endogenous receptors and other targets of HEK 293 cells.
NCGC Assay Protocol Summary: High Throughput Screening. Freshly passaged cells were dispensed into 1536-well assay plates at 4 ul/well in DMEM containing phenol red (Invitrogen), 10% FCS (Hyclone), and 100 units/ml Penicillin, 100 ug/ml Streptomycin (Invitrogen) and incubated at 37 C with 5% CO2 for 20 to 36 hrs before the robotic screening. The screen was initiated by addition of 4 ul/well membrane potential dye containing 100 uM RO 20-1724 (Sigma Aldrich), followed by 60 min incubation at room temperature to allow for dye equilibration across the cell membrane. 23 nl/well compound or control was then added to the assay plates, which were incubated for additional 30 min before reading a Envision fluorescence plate reader (Perkin Elmer) in bottom-read mode for fluorescence intensity (emission at 590 nm). Keywords: cAMP, CNG Ion Channel, quantitative high throughput screening, qHTS, HTS, probe identification, CNG, cAMP, cyclic nucleotide gated ion channel PubChem
For `O=C(CN1C(=O)NC2(CCCCC2)C1=O)NCCC1=CCCCC1`, the outcome was “inactive”. With `C=CCn1c(COc2ccccc2F)nnc1SCC(=O)N1CC(=O)Nc2ccccc21` the outcome was “inactive”. For `O=C(COC(=O)C12CC3CC(CC(C3)C1)C2)NCc1ccco1`, the outcome was “inactive”. With `CCOC(=O)c1cnc(-n2nc(C)cc2C)nc1-n1nc(C)cc1C` the outcome was “inactive”. For `Cc1ccc(Nc2nc(CSc3nnnn3-c3ccccc3)cc(=O)[nH]2)cc1`, the outcome was “inactive”. For `CCOC(=O)CSc1nnc(NC(=O)c2cccc(S(=O)(=O)N3CCCCC3)c2)s1`, the outcome was “inactive”.
